Test results published in PubChem BioAssay (Tox21).
Inconclusive results are not listed. Activity calls are given as the source filed them. Unless noted, calls come from the whole dose curve; as a rule, active = well fitted curve in the direction sought with a large enough effect in the repeat runs; inconclusive = weak or mixed curves; inactive = no such curve, though single readings can be large; an effect the other way counts as inactive or inconclusive.

Experiments:
[1] = qHTS assay to identify small molecule agonists of the peroxisome proliferator-activated receptor delta (PPARd) signaling pathway - cell viability counter screen (AID 743211); note: nearly all actives have a fitted effect of over 55% in size
Method in brief: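 PPARd-bla HEK293H cells (UAS-beta-lactamase reporter) were treated with compounds for 17 h at 37 C. Viability was then read in the same wells by CellTiter-Glo luminescence after 30 min at room temperature.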

[2] = qHTS assay to identify small molecule antagonists of the peroxisome proliferator-activated receptor delta (PPARd) signaling pathway - cell viability counter screen (AID 743213); note: nearly all actives have a fitted effect of over 50% in size
Method in brief: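 HEK293H PPARd UAS-bla cells, 5 h pre-incubation, compound + L165041 300 nM final, 17 h 37 C; B/G FRET substrate 2 h RT; then CellTiter-Glo 30 min RT, luminescence.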

[3] = target: Bile acid receptor (Homo sapiens) (UniProt Q96RI1); assay: qHTS assay to identify small molecule antagonists of the farnesoid-X-receptor (FXR) signaling pathway (AID 743217; active = well fitted inhibition curve with a large enough effect in the signal ratio in the repeat runs, not every such curve was filed as active; the % refers to the signal ratio)
Sequence of Bile acid receptor (Homo sapiens) (Q96RI1 whole entry, looked up): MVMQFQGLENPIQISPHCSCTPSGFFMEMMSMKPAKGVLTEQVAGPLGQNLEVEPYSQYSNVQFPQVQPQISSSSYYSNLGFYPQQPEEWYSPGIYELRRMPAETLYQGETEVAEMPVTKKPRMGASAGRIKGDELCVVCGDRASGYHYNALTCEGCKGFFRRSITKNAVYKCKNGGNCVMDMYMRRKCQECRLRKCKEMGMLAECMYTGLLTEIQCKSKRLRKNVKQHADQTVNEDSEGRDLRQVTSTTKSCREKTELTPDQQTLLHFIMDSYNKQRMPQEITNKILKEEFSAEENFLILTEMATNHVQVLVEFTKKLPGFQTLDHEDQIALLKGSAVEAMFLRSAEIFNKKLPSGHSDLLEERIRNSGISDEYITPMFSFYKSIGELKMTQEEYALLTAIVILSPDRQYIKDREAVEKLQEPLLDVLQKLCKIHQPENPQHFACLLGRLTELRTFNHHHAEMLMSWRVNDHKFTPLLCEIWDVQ
Method in brief: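 Antagonist mode against 50 uM (final) chenodeoxycholic acid stimulation in FXR-bla HEK 293T cells, 16 h at 37 °C. Inhibition detected as reduced beta-lactamase activity via LiveBLAzer B/G FRET fluorescence after 2 h at room temperature.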

[4] = qHTS assay to identify small molecule agonists of the farnesoid-X-receptor (FXR) signaling pathway - cell viability counter screen (AID 743218); note: nearly all actives have a fitted effect of over 45% in size
Method in brief: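 Cytotoxicity counter-screen run in parallel, same wells: FXR-UAS-bla HEK 293T cells dosed 16 h at 37 C, viability read by CellTiter-Glo luminescence after 30 min at room temperature.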

[5] = target: Bile acid receptor (Homo sapiens) (UniProt Q96RI1); assay: qHTS assay to identify small molecule agonists of the farnesoid-X-receptor (FXR) signaling pathway (AID 743220; active = well fitted activation curve with a large enough effect in the signal ratio in the repeat runs, not every such curve was filed as active; the % refers to the signal ratio)
Method in brief: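 Beta-lactamase reporter under UAS control in GeneBLAzer FXR HEK 293T cells (5000/well) measured with LiveBLAzer FRET substrate after 2 h at room temperature. Compound exposure lasted 16 h at 37C.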

[6] = qHTS assay to identify small molecule antagonists of the farnesoid-X-receptor (FXR) signaling pathway - cell viability counter screen (AID 743221; active = well fitted cell-killing curve with a large enough effect in the repeat runs, not every such curve was filed as active; note: nearly all actives have a fitted effect of over 50% in size)
Method in brief: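 FXR-UAS-bla HEK 293T cells were treated with test compounds plus chenodeoxycholic acid (50 uM final) for 16 h at 37 C. Cell viability in the same wells was then read as CellTiter-Glo luminescence after 30 min at room temperature.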

[7] = target: Vitamin D3 receptor (Homo sapiens) (UniProt P11473); assay: qHTS assay to identify small molecule agonists of the vitamin D receptor (VDR) signaling pathway (AID 743222; calls by dose curve)
Sequence of Vitamin D3 receptor (Homo sapiens) (P11473 whole entry, looked up): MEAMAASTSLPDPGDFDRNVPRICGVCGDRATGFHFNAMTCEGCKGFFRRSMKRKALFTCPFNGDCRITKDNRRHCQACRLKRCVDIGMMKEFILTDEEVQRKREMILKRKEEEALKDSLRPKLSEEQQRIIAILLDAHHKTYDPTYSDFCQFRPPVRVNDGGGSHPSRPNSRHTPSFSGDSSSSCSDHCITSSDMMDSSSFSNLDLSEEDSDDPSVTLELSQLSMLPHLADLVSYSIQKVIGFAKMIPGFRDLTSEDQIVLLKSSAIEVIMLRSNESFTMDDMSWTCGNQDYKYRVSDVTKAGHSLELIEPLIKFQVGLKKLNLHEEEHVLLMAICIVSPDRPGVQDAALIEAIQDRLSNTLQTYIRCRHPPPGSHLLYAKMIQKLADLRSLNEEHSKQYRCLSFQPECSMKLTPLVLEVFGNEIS
Method in brief: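 Quantitative HTS agonist-mode screen: compounds in DMSO were pin-transferred onto VDR-bla cells and incubated 16 h at 37C, 5% CO2. Reporter activity was detected with LiveBLAzer B/G FRET substrate after 2 h at room temperature.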

[8] = target: Vitamin D3 receptor (Homo sapiens) (UniProt P11473); assay: qHTS assay to identify small molecule antagonists of the vitamin D receptor (VDR) signaling pathway (AID 743223; active = well fitted inhibition curve with a large enough effect in the signal ratio in the repeat runs, not every such curve was filed as active; the % refers to the signal ratio)
Method in brief: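 VDR-bla cells were plated, incubated 4 h at 37C, then given compound and 1alpha,25-dihydroxyvitamin D3 (3 nM final). After 16 h at 37C, LiveBLAzer B/G FRET substrate was added for 2 h at room temperature and fluorescence read.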

[9] = qHTS assay to identify small molecule agonists of the vitamin D receptor (VDR) signaling pathway - cell viability counter screen (AID 743224); note: series mostly up to about 63 µM; nearly all actives have a fitted effect of over 50% in size
Method in brief: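 Viability is measured in the same wells as the VDR-bla reporter assay: after 16 h compound treatment and 2 h substrate loading, CellTiter-Glo is added and luminescence read 30 min later.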

[10] = qHTS assay to identify small molecule antagonists of the vitamin D receptor (VDR) signaling pathway - cell viability counter screen (AID 743225); note: nearly all actives have a fitted effect of over 50% in size
Method in brief: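 VDR-bla HEK 293T cells, 4 h pre-incubation at 37C, then compound plus 1-alpha,25-dihydroxyvitamin D3 (3 nM final) for 16 h. After the beta-lactamase FRET read, CellTiter-Glo was added to the same wells; luminescence after 30 min at room temperature.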

[11] = qHTS assay to identify small molecule agonists of the NFkB signaling pathway - cell viability counter screen (AID 1159515; calls by dose curve; note: series mostly up to about 61 µM; nearly all actives have a fitted effect of over 55% in size)
Method in brief: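 Multiplexed viability readout: after the 5 hr compound exposure and 1.5 hr FRET substrate step, CellTiter-Glo reagent went into the same NFkB-bla ME-180 wells; ATP luminescence was measured after 30 min at room temperature.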

[12] = qHTS assay to identify small molecule agonists of the endoplasmic reticulum stress response signaling pathway (AID 1159516; active = well fitted activation curve with a large enough effect in the signal ratio in the repeat runs, not every such curve was filed as active; the % refers to the signal ratio)
Method in brief: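 Tox21 10K library screened in quantitative HTS format on ESRE-bla HeLa cells, a beta-lactamase reporter under ER stress response element control; 5 hr treatment, FRET read.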

[13] = qHTS assay to identify small molecule agonists of the endoplasmic reticulum stress response signaling pathway - cell viability counter screen (AID 1159517; calls by dose curve)
Method in brief: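 Cells, HeLa ESRE-bla; density, 1,500/well; dosing, 5 hr at 37 C, 5% CO2; readout, CellTiter-Glo luminescence after 30 min RT.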

[14] = qHTS assay to identify small molecule antagonists of the retinoid-related orphan receptor gamma (ROR-gamma) signaling pathway - cell viability counter screen (AID 1159520); note: nearly all actives have a fitted effect of over 50% in size
Method in brief: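 Cytotoxicity was read from cellular ATP (CellTiter-Glo luminescence) after 16 hr at 37 C with 1 uM doxycycline induction. The inducer was added 2 hr after compound transfer to Tet-on ROR gamma CHO cells.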

[15] = qHTS assay to identify small molecule agonists of the AP-1 signaling pathway (AID 1159526; calls by dose curve)
[16] = target: Retinoic acid receptor RXR-alpha (Homo sapiens) (UniProt P19793); assay: qHTS assay to identify small molecule agonists of the RXR signaling pathway (AID 1159527; calls by dose curve; note: nearly all actives have a fitted effect of over 35% in size)
Sequence of Retinoic acid receptor RXR-alpha (Homo sapiens) (P19793 whole entry, looked up): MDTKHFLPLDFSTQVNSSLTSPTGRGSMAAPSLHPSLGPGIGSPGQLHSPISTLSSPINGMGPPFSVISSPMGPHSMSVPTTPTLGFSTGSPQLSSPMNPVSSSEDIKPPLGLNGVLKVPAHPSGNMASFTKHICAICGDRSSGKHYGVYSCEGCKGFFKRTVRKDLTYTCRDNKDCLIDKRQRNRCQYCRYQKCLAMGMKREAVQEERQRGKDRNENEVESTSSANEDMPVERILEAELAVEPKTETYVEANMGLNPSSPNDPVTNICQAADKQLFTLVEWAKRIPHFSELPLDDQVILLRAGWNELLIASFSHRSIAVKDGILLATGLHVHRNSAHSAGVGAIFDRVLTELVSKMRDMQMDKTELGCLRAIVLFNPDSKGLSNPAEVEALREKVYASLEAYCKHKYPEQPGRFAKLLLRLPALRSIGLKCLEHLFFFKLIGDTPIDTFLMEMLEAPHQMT
Method in brief: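 GeneBLAzer RXR-alpha-UAS-bla HEK 293T cells in medium with 2% charcoal-stripped FBS, pre-incubated 5 hr at 37 C, then exposed to compounds 16 hr. Beta-lactamase reporter read by FRET substrate, 2 hr room temperature, 460/530 nm emission.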

[17] = target: Nuclear receptor ROR-gamma (Homo sapiens) (UniProt P51449); assay: qHTS assay to identify small molecule antagonists of the retinoid-related orphan receptor gamma (ROR-gamma) signaling pathway (AID 1159521)
Method in brief: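 Tet-on RORγ CHO cells carrying a ROR response element–luciferase reporter were pretreated with compounds for 2 h, then induced with 1 uM (final) doxycycline hyclate for 16 h at 37 C. Antagonism was read as decreased ONE-Glo luminescence.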

[18] = qHTS assay to identify small molecule agonists of the AP-1 signaling pathway - cell viability counter screen (AID 1159525; calls by dose curve; note: nearly all actives have a fitted effect of over 55% in size)
Method in brief: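 Luminescent ATP readout (Cell Titer Glo, 30 min RT), normalised to DMSO and tetra n-octyl ammonium bromide controls. Cells were ME-180 AP-1-bla in 0.5% dialyzed FBS Opti-MEM, with a 5 h, 37 °C compound exposure.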

[19] = target: Peroxisome proliferator-activated receptor delta (Homo sapiens) (UniProt Q03181); assay: qHTS assay to identify small molecule agonists of the peroxisome proliferator-activated receptor delta (PPARd) signaling pathway (AID 743212; calls by dose curve)
Sequence of Peroxisome proliferator-activated receptor delta (Homo sapiens) (Q03181 whole entry, looked up): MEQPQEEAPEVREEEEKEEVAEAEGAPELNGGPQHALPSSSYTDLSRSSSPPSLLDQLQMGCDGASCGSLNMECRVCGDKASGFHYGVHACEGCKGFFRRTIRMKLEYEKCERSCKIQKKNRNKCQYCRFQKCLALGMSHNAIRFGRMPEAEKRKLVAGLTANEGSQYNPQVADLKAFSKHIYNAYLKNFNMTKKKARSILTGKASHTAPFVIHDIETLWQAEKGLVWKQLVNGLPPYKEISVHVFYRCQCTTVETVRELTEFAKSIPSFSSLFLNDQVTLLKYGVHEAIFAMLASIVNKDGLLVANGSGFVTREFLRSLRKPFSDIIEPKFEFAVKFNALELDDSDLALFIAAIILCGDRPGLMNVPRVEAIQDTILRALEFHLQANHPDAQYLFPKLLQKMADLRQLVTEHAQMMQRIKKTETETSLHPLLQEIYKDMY
Method in brief: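 HEK293H UAS-bla reporter cells, human PPARd system; compounds delivered in DMSO after 5 h plating, then at 37 C. Beta-lactamase FRET read, 2 h RT substrate step.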

[20] = target: Peroxisome proliferator-activated receptor delta (Homo sapiens) (UniProt Q03181); assay: qHTS assay to identify small molecule antagonists of the peroxisome proliferator-activated receptor delta (PPARd) signaling pathway (AID 743215; active = well fitted inhibition curve with a large enough effect in the signal ratio in the repeat runs, not every such curve was filed as active; the % refers to the signal ratio;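 note: cells stimulated with agonist L165041 at 300 nM final during compound exposure; series mostly up to about 62 µM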)
Method in brief: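 Inhibition of L165041-driven (300 nM final) PPARd signaling is scored in HEK293H UAS-bla cells. Exposure lasts 17 h at 37 C; beta-lactamase activity is then read by FRET substrate fluorescence after 2 h at room temperature.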

Measured: Potency

CC[N+]1(CC)CCC(OC(=O)C(O)(c2ccccc2)c2ccccc2)C1 (stereo unspecified)
inactive: [1] | [2] | [3] | [4] | [5] | [6] | [7] | [8] | [9] | [10] | [11] | [12] | [13] | [14] | [15] | [16]

Nc1c(Cl)c(Cl)c(Cl)c(Cl)c1Cl
inactive: [1] | [10] | [11] | [12] | [14] | [17]

S=C=Nc1ccccc1
inactive: [1] | [2] | [3] | [5] | [6] | [7] | [9] | [10] | [11] | [12] | [14] | [17] | [18] | [15] | [16]

O=[N+]([O-])c1ccc(CCl)cc1
inactive: [1] | [19] | [2] | [20] | [6] | [8] | [9] | [10] | [11] | [12] | [14] | [17] | [18] | [15]

COc1ccc2c3c1O[C@H]1[C@H](O)CC[C@H]4[C@@H](C2)N(C)CC[C@@]341
inactive: [19] | [2] | [20] | [6] | [9] | [10] | [11] | [12] | [14] | [17] | [18] | [15] | [16]

CC(C)=CC1C(C(=O)OC(C#N)c2cccc(Oc3ccccc3)c2)C1(C)C (stereo unspecified)
inactive: [1] | [19] | [2] | [20] | [3] | [4] | [5] | [6] | [9] | [11] | [13] | [14] | [17] | [18] | [15]

Nc1ccccc1-c1ccccc1
inactive: [1] | [2] | [20] | [6] | [7] | [9] | [10] | [11] | [12] | [14] | [17] | [18] | [15]

CCCCC(CC)COC(=O)OOC(C)(C)C (stereo unspecified)
inactive: [1] | [19] | [20] | [6] | [9] | [10] | [11] | [12] | [14] | [17] | [18] | [15] | [16]

Cc1cc(C2CC2)nc(Nc2ccccc2)n1
inactive: [4] | [5] | [6] | [7] | [10] | [11] | [12] | [17]

CCCCON=O
inactive: [1] | [19] | [2] | [20] | [6] | [7] | [8] | [11] | [12] | [14] | [18] | [15] | [16]

CN=C=O
inactive: [19] | [2] | [20] | [4] | [6] | [9] | [11] | [12] | [14] | [17] | [18] | [15]

Cc1nn(-c2cc(NS(C)(=O)=O)c(Cl)cc2Cl)c(=O)n1C(F)F
inactive: [1] | [19] | [2] | [6] | [7] | [8] | [10] | [11] | [13] | [14] | [17] | [18] | [15] | [16]

CC(=O)[O-].CC(=O)[O-].[Co+2]
inactive: [1] | [4] | [6] | [9] | [10] | [11] | [12] | [18] | [15]

Nc1ccc(N=Nc2ccccc2)cc1
inactive: [11] | [13] | [14] | [17] | [18]

Nc1nc(N)nc(Cl)n1
inactive: [1] | [2] | [6] | [9] | [10] | [11] | [12] | [14] | [17] | [15] | [16]

COc1nc(C)nc(NC(=O)NS(=O)(=O)c2ccccc2Cl)n1
inactive: [1] | [2] | [6] | [8] | [9] | [10] | [11] | [12] | [14] | [17] | [18] | [15] | [16]

N#CCCl
inactive: [1] | [2] | [3] | [4] | [5] | [7] | [8] | [9] | [10] | [11] | [12] | [14] | [17] | [18] | [15]

CN
inactive: [1] | [2] | [4] | [6] | [8] | [9] | [11] | [12] | [14] | [17] | [15] | [16]

[O]=[Cr][O][Cr]=[O]
inactive: [2] | [3] | [5] | [7] | [11] | [12] | [14] | [17] | [18] | [15] | [16]

COC(=O)/C=C(\C)OP(=O)(OC)OC
inactive: [1] | [19] | [2] | [4] | [5] | [6] | [7] | [8] | [9] | [11] | [13] | [14] | [17] | [18] | [15] | [16]

COc1c2c(cc3c1OCO3)CCN(C)C2
inactive: [1] | [19] | [20] | [4] | [6] | [8] | [11] | [12] | [14] | [17] | [18] | [16]
